Seven molecules from PubChem BioAssay (EPA / NIEHS) can be followed below.

“And” between values parts separate entries of the source, which are not always exact repeats. Identical values can stand only once. A structure can be active in one record and inactive in another. The source made the active and inactive calls. How the source made its calls: active means hit-call score of the fitted dose curve at least 0.9, where 1 is the maximum; inactive means score below 0.9.

A word on the AC50: it is the concentration at which the activity in the assay is half-maximal.

Common to all, as to settings: mRNA level, 48 h; actives raise or lower the signal
Read-out in one experiment: CYP4A11 (gene 1579)
The experiment is described as follows: LTEA_HepaRG_CYP4A11: Life Technologies and Expression Analysis (LTEA) Assay for CYP4A11 using HepaRG (AID 2283486). The gist of the method:
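Readout is CYP4A11 transcript level by qRT-PCR, normalized to three housekeeping genes and fitted bidirectionally against 0.5% DMSO. Human HepaRG cells were treated 48 h, in duplicate, with an 8-point half-log series topping at 100 uM.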

Read-out in experiment [1]: Cytochrome P450 3A4 (Homo sapiens) (UniProt P08684)
The experiment is described as follows: LTEA_HepaRG_CYP3A4: Life Technologies and Expression Analysis (LTEA) Assay for CYP3A4 using HepaRG (AID 2283487). The method, then: LTEA_HepaRG is a cell based, multiplexed-readout assay that uses HepaRG, a human liver cell line, with measurements taken at 48 hours after chemical dosing on a 96-well plate.LTEA_HepaRG_CYP3A4 is one of 102 assay component(s) measured in the LTEA HepaRG cell culture assay. It is a marker of NR mediated metabolism.Data from the assay component LTEA_HepaRG_CYP3A4 was analyzed into 1 endpoint. This assay endpoint, LTEA_HepaRG_CYP3A4, was analyzed with bidirectional fitting relative to DMSO as the negative control and baseline of activity. Using a type of inducible reporter, measures of mRNA induction for gain or loss-of-signal activity can be used to understand regulation of transcription factor activity. To generalize the intended target to other relatable targets, this assay endpoint is annotated to the cyp intended target family, where the subfamily is xenobiotic metabolism.
A total of 1060 chemcials from the ToxCast library were tested in eight-point concentration-response experiments. Cell culture and cytotoxicity assays were conducted at Thermo Fisher Scientific's Custom Services facility (Madison, WI). A single lot of human HepaRG cells (Thermo Fisher Scientific, Frederick, MD) was used for the cell culture experiments. 96-well format collagen type I coated plates of human HepaRG cells were prepared using established methods. Briefly, cryopreserved HepaRG cells were thawed, plated at a density of approximately 100,000 cells/well in HepaRG Thaw, Plate, and General Purpose media (HPRG770, Thermo Fisher Scientific), and incubated for 48 hours. 0.5% DMSO was selected as vehicle control to balance the requisite need of DMSO in HepaRG cultures to maintain differentiation (for example, baseline metabolism, proportions of hepatocytes vs. cholangiocytes), while enabling further hepatic receptor pathway activation (for example, PXR and CAR) in response to chemical exposure. 48 hours after plating, the culture medium was replaced with HepaRG Serum-Free Incudtion Media. Cells were exposed to each test chemical in duplicate and maintained in CO2 incubators for another 48 hours. Chemical plates were thawed to room temperature and 200x concentrations of treatment groups were prepared. 8-point conentration-reponse curves were made with the highest exposure at 100 uM, followed by half-log dilutions, all in 0.5% DMSO. Each test plate contained variouse controls, induction positive controls (1mM phenobarbital), cytotoxicity positive controls ([…] aflatoxin B1), vehicle controls (0.5% DMSO), and total lysis controls (0.5% DMSO). Cell morphology images were taken using an Essen IncuCyte FLR automated microscope, with six 96-well plates imaged in about 24 minutes. Images were captured and exported and JPEG files. Spent culture media was transfered to black-well plates for the LDH assay, and remaining media was sorted at -80 C for later use. Cells were treated with RLT buffer and frozen until shipped for gene expression analysis. Total RNA was isolated from the cell suspension in 75 uL of Buffer RLT (Qiagen, Germantown, MD 20874) by Quintiles/Expression Analysis (Durham, NC) using a custom isolation procedure. Total RNA from each plate well was transferred to a preamplification plate. Fluidigm's 96.96 Dynamic ArrayTM (Fluidigm, Amsterdam, the Netherlands) technology was used for gene expression analyses by quantitative reverse transcription polymerase chain reaction (qRT-PCR, performed by Quintiles/Expression Analysis, Durham, NC)89. Standard TaqManTM Assays (Applied Biosystems/ThermoFisher Scientific, Foster City, CA) were used to assess the expression of 93 genes selected based on their selectivity and sensitivity to important hepatic receptors known to be modulated by environmental chemicals; importance in human hepatocyte functionality; and hepatotoxicity. […]

Read-out in experiment [2]: DNA damage-inducible transcript 3 (DDIT3), DDIT3 (gene 1649)
The experiment is described as follows: LTEA_HepaRG_DDIT3: Life Technologies and Expression Analysis (LTEA) Assay for DNA damage-inducible transcript 3 (DDIT3) using HepaRG (AID 2283488). In a few lines: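 HepaRG cells, 48 h after plating, exposed 48 h in serum-free induction medium to 8 half-log concentrations up to 100 uM in 0.5% DMSO, in duplicate. DDIT3 mRNA measured by TaqMan qRT-PCR, normalized to ACTB, GAPDH and POLR2A. Fitted bidirectionally against DMSO.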

Read-out in experiment [3]: Pro-epidermal growth factor (Homo sapiens) (UniProt P01133)
Description: LTEA_HepaRG_EGF: Life Technologies and Expression Analysis (LTEA) Assay for Epidermal growth factor (EGF) using HepaRG (AID 2283489). In a few lines: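 EGF transcript measured by Fluidigm TaqMan qRT-PCR with three housekeeping genes for normalization, 48 h after dosing HepaRG cultures in duplicate (top 100 uM, half-log steps, 0.5% DMSO vehicle). Gain or loss relative to DMSO fitted.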

Read-out in experiment [4]: Early growth response protein 1 (EGR1) transcription factor, EGR1 (gene 1958)
Description: LTEA_HepaRG_EGR1: Life Technologies and Expression Analysis (LTEA) Assay for Early growth response protein 1 (EGR1) transcription factor using HepaRG (AID 2283490). The gist of the method:
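Read-out is EGR1 mRNA level by qRT-PCR, normalized to three housekeeping genes and analysed for gain or loss of signal against 0.5% DMSO. Source cells: human HepaRG, treated 48 h at up to 100 uM in half-log dilutions.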

Read-out in experiment [5]: Ezrin (EZR), EZR (gene 7430)
The experiment is described as follows: LTEA_HepaRG_EZR: Life Technologies and Expression Analysis (LTEA) Assay for Ezrin (EZR) using HepaRG (AID 2283491). In a few lines:
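Differentiated human HepaRG cells, 48 h after plating, were exposed in serum-free induction medium for 48 hours to eight half-log concentrations up to 100 uM in 0.5% DMSO. EZR mRNA was measured by TaqMan qRT-PCR, normalized to ACTB, GAPDH and POLR2A, and fitted bidirectionally against DMSO.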

Read-out in experiment [6]: Cytochrome P450 3A7 (Homo sapiens) (UniProt P24462)
Description: LTEA_HepaRG_CYP3A7: Life Technologies and Expression Analysis (LTEA) Assay for CYP3A7 using HepaRG (AID 2283492). In a few lines: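 CYP3A7 transcript measured by qRT-PCR (ACTB, GAPDH, POLR2A normalization) after 48 h chemical exposure of HepaRG cells in duplicate. Eight half-log concentrations, maximum 100 uM, 0.5% DMSO vehicle; bidirectional curve fitting against DMSO baseline.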

Read-out in the next experiment: CYP3A5 (gene 1577)
Description: LTEA_HepaRG_CYP3A5: Life Technologies and Expression Analysis (LTEA) Assay for CYP3A5 using HepaRG (AID 2283493). In a few lines: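 HepaRG cells, plated 48 h then in serum-free induction medium, dosed in duplicate for 48 h with eight half-log concentrations up to 100 uM in 0.5% DMSO. Gene mRNA by Fluidigm TaqMan qRT-PCR, normalized to ACTB, GAPDH, POLR2A.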

Read-out in experiment [7]: Fatty Acid-Binding Protein 1 (FABP1), FABP1 (gene 2168)
Description: LTEA_HepaRG_FABP1: Life Technologies and Expression Analysis (LTEA) Assay for Fatty Acid-Binding Protein 1 (FABP1) using HepaRG (AID 2283494). In a few lines:
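HepaRG, 48 h post-plating switched to serum-free induction medium, then dosed 48 h (duplicate, 8 pts, ≤100 uM, 0.5% DMSO). RNA → Fluidigm TaqMan qRT-PCR, FABP1 normed to ACTB/GAPDH/POLR2A. Bidirectional curve fit vs DMSO.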

Read-out in experiment [8]: Cytochrome P450 4A22 (Homo sapiens) (UniProt Q5TCH4)
Description: LTEA_HepaRG_CYP4A22: Life Technologies and Expression Analysis (LTEA) Assay for Cytochrome P450 4A22 (CYP4A22) using HepaRG (AID 2283495). The gist of the method: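 Gene expression measured by qRT-PCR against three housekeeping genes (ACTB, GAPDH, POLR2A), with gain or loss fitted relative to 0.5% DMSO vehicle. HepaRG cultures received 48 h chemical treatment, top concentration 100 uM, half-log steps, duplicate wells.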

Cytochrome P450 3A7 (Homo sapiens), sequence (P24462 whole entry, looked up): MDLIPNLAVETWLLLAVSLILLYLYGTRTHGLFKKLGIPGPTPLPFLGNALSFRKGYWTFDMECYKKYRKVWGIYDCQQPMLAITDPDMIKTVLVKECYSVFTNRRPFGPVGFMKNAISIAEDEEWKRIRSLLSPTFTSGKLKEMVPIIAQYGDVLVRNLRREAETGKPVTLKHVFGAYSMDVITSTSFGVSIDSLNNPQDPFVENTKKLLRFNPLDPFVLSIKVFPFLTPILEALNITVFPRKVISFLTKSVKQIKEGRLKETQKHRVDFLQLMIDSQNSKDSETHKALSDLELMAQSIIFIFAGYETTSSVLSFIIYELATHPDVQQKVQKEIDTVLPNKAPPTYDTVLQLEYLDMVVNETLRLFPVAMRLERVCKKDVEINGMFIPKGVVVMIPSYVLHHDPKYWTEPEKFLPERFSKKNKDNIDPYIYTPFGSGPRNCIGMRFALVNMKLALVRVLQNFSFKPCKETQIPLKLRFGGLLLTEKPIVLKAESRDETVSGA
Cytochrome P450 3A4 (Homo sapiens), sequence (P08684 whole entry, looked up): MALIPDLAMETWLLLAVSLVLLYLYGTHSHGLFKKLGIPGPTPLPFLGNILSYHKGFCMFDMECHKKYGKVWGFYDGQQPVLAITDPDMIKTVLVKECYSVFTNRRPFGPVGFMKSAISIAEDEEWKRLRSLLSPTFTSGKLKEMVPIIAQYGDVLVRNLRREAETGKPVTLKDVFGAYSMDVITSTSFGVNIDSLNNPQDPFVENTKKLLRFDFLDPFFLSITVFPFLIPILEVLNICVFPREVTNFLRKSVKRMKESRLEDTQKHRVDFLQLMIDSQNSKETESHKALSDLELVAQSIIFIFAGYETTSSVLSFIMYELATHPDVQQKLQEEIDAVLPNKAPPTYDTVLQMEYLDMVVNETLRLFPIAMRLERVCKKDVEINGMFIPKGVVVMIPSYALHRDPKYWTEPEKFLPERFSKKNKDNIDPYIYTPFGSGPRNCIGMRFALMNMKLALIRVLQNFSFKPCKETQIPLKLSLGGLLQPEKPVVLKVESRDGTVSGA

With `COC(=O)c1ccc(C(=O)OC)cc1`, the call (with CYP4A11 (gene 1579); in experiment [1]; in experiment [2]; in [3]; in experiment [4]; in experiment [5]) was inactive. For the same molecule, the outcome (in experiment [6]; with CYP3A5 (gene 1577); in [7]; in [8]) was inactive.

Turning to `O=C(c1ccc(OCCN2CCCCC2)cc1)c1c(-c2ccc(O)cc2)sc2cc(O)ccc12`, the result (with CYP4A11 (gene 1579); in [3]; in [6]; in [8]) was inactive. Moreover, the AC50 in experiment [2] was 83.3 µM (active); in [4], 90.9 µM (active); in [5], 50 µM (active); with CYP3A5 (gene 1577), 41.4 µM (active); in experiment [7], 50 µM (active).

For the molecule `C=C(C)C(N)=O`, the result (with CYP4A11 (gene 1579); in experiment [1]; in experiment [2]; in [3]; in experiment [4]; in experiment [5]) was inactive. Moreover, the molecule was called inactive (in experiment [6]; with CYP3A5 (gene 1577); in experiment [7]; in experiment [8]).

With `CCCCOCCOCCO`, the result (in the experiment with CYP4A11 (gene 1579); in [1]; in experiment [2]; in experiment [3]; in [4]; in experiment [5]) was inactive. The outcome (in experiment [6]; with CYP3A5 (gene 1577); in [7]; in experiment [8]) was inactive.

For `C#C[C@]1(O)CC[C@H]2[C@@H]3CCc4cc(O)ccc4[C@H]3CC[C@@]21C`, the molecule was called inactive (with CYP4A11 (gene 1579); in experiment [1]; in [2]; in experiment [3]; in [4]; in [5]). The call (in [6]; with CYP3A5 (gene 1577); in experiment [7]; in experiment [8]) was inactive.

Take `C[C@]12CC[C@@H]3c4ccc(O)cc4CC[C@H]3[C@@H]1CC[C@@H]2O`: the AC50 with CYP4A11 (gene 1579) was 76.9 µM (active); in experiment [1] it was 4.95 µM (active); with CYP3A5 (gene 1577) it was 50 µM (active); in experiment [7] it was 29 µM (active); in [8], 50 µM (active). For the same molecule, the molecule was classed as inactive in experiment [2], in [3], in experiment [4] and in experiment [5].

`CC/C(=C(\c1ccccc1)c1ccc(OCCN(C)C)cc1)c1ccccc1`: the AC50 in the experiment with CYP4A11 (gene 1579) was 19.7 µM (active) and 22.4 µM (active); in experiment [2], 64.7 µM (active) and 72.2 µM (active); in experiment [4], 73.6 µM (active); in experiment [5], 81.4 µM (active) and 50 µM (active); with CYP3A5 (gene 1577), 86.7 µM (active); in [7], 60 µM (active) and 70.9 µM (active). Further, the half-maximal activity concentration (AC50) in [8] is 14.5 µM (active) and 20.7 µM (active). The molecule was called inactive (in experiment [1]; in experiment [3]; in experiment [4]; in [6]; with CYP3A5 (gene 1577)).
